According to PubChem BioAssay (Tox21):
Values joined by “and” are separate entries in the source; they are usually repeats but may differ in a detail not shown here. Equal entries are not always repeated. Inconclusive results are not listed. Where a call stands in place of a potency, no number is given. Some structures have more than one record in an assay (separate samples or runs), and their calls can disagree. Active and inactive are the calls of the source. Unless noted, calls follow the shape of the dose curve; as a rule, active = well fitted curve in the direction sought with a large enough effect in the repeat runs; inconclusive = weak or mixed curves; inactive = no such curve, though single readings can be large; an effect the other way counts as inactive or inconclusive.

How the values were obtained:
[1] = qHTS assay to identify small molecule agonists of the hypoxia (HIF-1) signaling pathway - cell viability counter screen (AID 1224844; calls by dose curve; also: nearly all actives have a fitted effect of over 50% in size; also: potency is read from the fitted curve at half-maximal effect)
How it was run: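 Cells (HRE-bla ME-180, 2,000 per well) sat 5 hrs at 37C, got compound for 17 hrs, were read for CCF4-AM FRET, and were finally lysed with CellTiter-Glo for a 30 min room-temperature luminescence read.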

[2] = qHTS assay to identify small molecule agonists of H2AX (AID 1224845; active = well fitted activation curve with a large enough effect in the signal ratio in the repeat runs, not every such curve was filed as active; the % refers to the signal ratio)
How it was run: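 Wild-type CHO-K1 cells, plated overnight, exposed 3hr at 37C to 15 concentrations (0.76% DMSO final). Lysed, then HTRF anti-pH2AX (S139) cryptate and anti-H2AX-d2 antibodies, 24 hr room temperature; 665/620 nm emission read.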

[3] = qHTS assay to identify small molecule agonists of the hypoxia (HIF-1) signaling pathway (AID 1224846; active = well fitted activation curve with a large enough effect in the signal ratio in the repeat runs, not every such curve was filed as active; the % refers to the signal ratio)
How it was run: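 A low-serum medium (0.5% dialyzed FBS) holding 2,000 HRE-bla ME-180 cells per well is preincubated for 5 hrs, dosed with compounds by pintool, and kept a further 17 hrs at 37C, 5% CO2 before CCF4-AM FRET detection of beta-lactamase.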

[4] = qHTS RealTime-Glo MT Cell Viability Assay in HepG2 cells - 24 hour (AID 1224867); also: nearly all actives have a fitted effect of over 50% in size; also: potency is read from the fitted curve at half-maximal effect
How it was run: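 HepG2 cells (600/well) were dispensed with RealTime-Glo reagents, incubated 5 h at 37 °C, then treated with compounds in DMSO for up to 40 h. Nonlytic NanoLuc luminescence reflecting viable cells was read at each stated time point.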

[5] = qHTS RealTime-Glo MT Cell Viability Assay in HEK293 cells - 32 hour (AID 1224868); also: nearly all actives have a fitted effect of over 50% in size; also: potency is read from the fitted curve at half-maximal effect
How it was run: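 HEK293 cells seeded with NanoLuc/prosubstrate reagent, rested 5 h at 37 C, then dosed and kept at 37 C up to 40 h. Nonlytic real-time luminescence from viable cells read at 0, 8, 16, 24, 32 and 40 h.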

[6] = A CellTox Green Cytotoxicity Assay to monitor cytotoxicity in HEK293 cells - 0 hour (AID 1224869); also: nearly all actives have a fitted effect of over 50% in size; also: potency is read from the fitted curve at half-maximal effect
How it was run: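 Fluorescence intensity, read at 0, 8, 16, 24, 32 and 40 h of compound treatment, reflected dye binding to DNA of dead HEK293 cells; compounds (23 nL, DMSO) were added 5 h after plating cells with reagent.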

[7] = qHTS RealTime-Glo MT Cell Viability Assay in HepG2 cells - 40 hour (AID 1224870); also: nearly all actives have a fitted effect of over 50% in size; also: potency is read from the fitted curve at half-maximal effect
How it was run: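 HepG2 cells (600/well) mixed with RealTime-Glo MT reagent, settled 5 h at 37 C/5% CO2 before compound addition. Nonlytic NanoLuc luminescence from viable-cell prosubstrate reduction read repeatedly during 40 h treatment at 37 C.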

[8] = qHTS assay to identify small molecule agonists of the estrogen related receptor (ERR) signaling pathway from Tox21 library (AID 1224849; calls by dose curve; also: nearly all actives have a fitted effect of over 15% in size); settings: ERR reporter cell line, ONE-Glo luciferase, 18 h; at 92.4 µM (top of the series) unless noted
How it was run: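 Screening used an NTP-provided ERR luciferase cell line. Compounds in DMSO were added 6 h after seeding and left 18 h at 37 C before a 30 min ONE-Glo step and luminescence reading.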

[9] = qHTS assay to identify small molecule agonists of H2AX - cell viability counter screen (AID 1224847; calls by dose curve; also: nearly all actives have a fitted effect of over 30% in size; also: potency is read from the fitted curve at half-maximal effect)
How it was run: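 Cytotoxicity counter screen in wild-type CHO-K1 cells: a 3 hr compound treatment at 37C across 15 concentrations, followed by CellTiter-Glo luminescence to gauge viable cells.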

[10] = qHTS assay to identify small molecule antagonists of the estrogen related receptor (ERR) signaling pathway from Tox21 library (AID 1224848); also: nearly all actives have a fitted effect of over 50% in size; also: potency is read from the fitted curve at half-maximal effect
How it was run: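 Luminescent reporter read-out (ONE-Glo) from NTP's ERR cell line after 18 h treatment at 37 C with DMSO-dissolved Tox21 compounds; cells pre-plated 6 h beforehand at 2,000 per well.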

SMILES | Potency [1] | Potency [2] | Potency [3] | Potency [4] | Potency [5] | Potency [6] | Potency [7] | activity change, positive = activation [8] | Potency [9] | Potency [10]
OCC(Br)CBr (configuration not stated) | inactive | inactive | inactive | inactive | inactive | inactive | inactive |  |  | 
C=CCOC(=O)c1ccccc1N | inactive | inactive | inactive | inactive | inactive | inactive | inactive | -28.9% (inactive) |  | 
C=CC(=C)C | inactive | inactive | inactive | inactive | inactive | inactive | inactive |  |  | 
Oc1cc(Cl)c(Cl)c(Cl)c1Cl | inactive | inactive |  | inactive | 47.8 µM (active) | inactive | inactive |  | 49.3 µM (active) | 26.7 µM (active)
CCCCCON=O | inactive | inactive | inactive | inactive | inactive | inactive | inactive |  |  | inactive
CCCN | inactive | inactive | inactive | inactive |  | inactive | inactive |  |  | 
CCCCCCCCCCCCCCn1cc[n+](C)c1 | 24.6 µM (active) and 43.2 µM (active) and inactive | inactive |  | 24.6 µM (active) and 48.5 µM (active) and inactive |  | inactive | 21.9 µM (active) and 34.3 µM (active) and inactive |  | 12.7 µM (active) and 22.3 µM (active) | 1.73 µM (active) and 1.35 µM (active)
CNC(=O)/C=C(\C)OP(=O)(OC)OC | inactive |  | inactive | inactive | inactive | inactive | inactive | -0.497% (inactive) | inactive | inactive
Nc1nc(N)c(N)c(N)n1 | inactive |  | inactive | inactive | inactive | 49.2 µM (active) | inactive | 0.198% (inactive) | inactive | inactive
N#Cc1c[nH]cc1-c1cccc2c1OC(F)(F)O2 | inactive | inactive |  | inactive | 6.92 µM (active) | inactive | inactive | -48.5% (inactive) |  | 27.3 µM (active)
